Screening results: PubChem, National Center for Advancing Translational Sciences (NCATS)
EPAC1 ag val: validation of human EPAC1 agonists; 1% of 16,000 active; EPAC1 Rap1b BODIPY-GDP exchange, fluorescence; O95398; AID 1645883; Potency, µM, for inactives: max response, positive = active, usual class: activators; further: nearly all actives have a fitted effect of over 70% in size
EPAC2 ant val: human EPAC2 antagonism, validation | Q8WZA2 | EPAC2 Rap1B BODIPY-GDP exchange, fluorescence | Potency, µM (titrated, usually from 112 µM), inactives show at the highest dose activity, negative = inhibition, actives largely listed as inhibitors | 1.7% of 16,000 active | AID 1645886;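 further: 100% = activation by cAMP agonist control; nearly all actives have a fitted effect of over 40% in size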
Target sequence (Q8WZA2 whole entry, looked up): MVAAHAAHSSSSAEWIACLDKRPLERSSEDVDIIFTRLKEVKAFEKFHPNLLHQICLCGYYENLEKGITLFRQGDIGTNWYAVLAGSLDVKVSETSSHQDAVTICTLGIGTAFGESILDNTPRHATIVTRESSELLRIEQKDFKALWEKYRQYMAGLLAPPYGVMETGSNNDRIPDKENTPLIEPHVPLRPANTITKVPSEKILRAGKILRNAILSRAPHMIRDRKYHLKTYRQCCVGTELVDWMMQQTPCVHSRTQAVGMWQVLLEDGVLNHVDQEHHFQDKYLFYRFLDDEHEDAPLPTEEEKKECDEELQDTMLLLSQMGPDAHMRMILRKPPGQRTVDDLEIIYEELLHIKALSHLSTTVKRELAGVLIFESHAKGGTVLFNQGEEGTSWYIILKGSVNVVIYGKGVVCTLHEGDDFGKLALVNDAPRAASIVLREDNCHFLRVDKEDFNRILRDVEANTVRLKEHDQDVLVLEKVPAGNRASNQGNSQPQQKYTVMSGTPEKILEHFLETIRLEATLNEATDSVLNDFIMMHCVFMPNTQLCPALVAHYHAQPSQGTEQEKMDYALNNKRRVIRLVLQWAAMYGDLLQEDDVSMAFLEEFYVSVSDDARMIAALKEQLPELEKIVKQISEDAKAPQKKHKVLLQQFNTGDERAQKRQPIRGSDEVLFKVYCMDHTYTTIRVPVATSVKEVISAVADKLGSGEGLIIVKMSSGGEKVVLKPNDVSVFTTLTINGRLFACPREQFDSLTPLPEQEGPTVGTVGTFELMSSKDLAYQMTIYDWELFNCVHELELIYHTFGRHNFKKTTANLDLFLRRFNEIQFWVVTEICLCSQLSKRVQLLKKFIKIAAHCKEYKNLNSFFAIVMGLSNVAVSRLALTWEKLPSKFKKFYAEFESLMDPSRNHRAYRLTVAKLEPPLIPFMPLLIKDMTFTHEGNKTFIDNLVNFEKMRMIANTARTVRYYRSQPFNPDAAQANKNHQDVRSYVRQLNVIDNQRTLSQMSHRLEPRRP
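Normalized against a 6.5 mM cAMP agonist control, compounds were tested on 100 nM EPAC2 exchanging Rap1B-bound BODIPY-GDP (250 nM) for 50 uM GDP. Fluorescence drop (ex 480, em 540 nm) was tracked at room temperature over 30 min at 5-min intervals.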
The depositor's hits bear a star; i = inactive; ? = inconclusive; ! = repeats disagree; [ ] = dose if it differs, or a comment. Sampled rows, rich in hits. Any-hit rate of the full collection: about 2.9%. The call rests on the fitted dose curve; in most records, active means well fitted curve in the direction sought with a large enough effect; inconclusive means small, poorly fitted or top-dose-only effect, or another doubt; inactive means no such curve, though single readings can be large; an effect the other way counts as inactive or inconclusive. Unless noted, on the % scale 0 is the no-effect control and ±100 the full control effect; potency means the concentration at half of the fitted maximal effect.

SMILES | EPAC1 ag val | EPAC2 ant val
CC[C@H](C)[C@H]1O[C@]2(CC[C@@H]1C)C[C@@H]1C[C@@H](C/C=C(\C)[C@@H](O[C@H]3C[C@H](OC)[C@@H](O[C@H]4C[C@H](OC)[C@@H](O)[C@H](C)O4)[C@H](C)O3)[C@@H](C)/C=C/C=C3\CO[C@@H]4[C@H](O)C(C)=C[C@@H](C(=O)O1)[C@]34O)O2 | -58% | -16%
CCCCCCCCCCCCCC[N+](C)(C)Cc1ccccc1 | -36% | 8%
CC[C@H]1OC(=O)[C@H](C)[C@@H](O[C@H]2C[C@@](C)(OC)[C@@H](O)[C@H](C)O2)[C@H](C)[C@@H](O[C@@H]2O[C@H](C)C[C@H](N(C)C)[C@H]2O)[C@](C)(O)C[C@H](C)C(=NOCOCCOC)[C@H](C)[C@@H](O)[C@]1(C)O | 8% | 14%
CCc1ccc2c(c1)N(CC(C)CN(C)C)c1ccccc1S2 (centres undefined) | -30% | -19%
CC(C)(CO)[C@@H](O)C(=O)NCCCC(=O)O | -1% | -17%
Cc1cccc(C(=O)NCc2nc(-c3cccc(NC(=O)c4ccoc4C)c3)oc2C)n1 | 19% | -14%
Cc1ccc2c(/C=C/c3ccc(N(C)C)cc3)ccnc2c1C | 100µM* | 6%
C=C1CC[C@H](O)CC1=C/C=C1\CCC[C@]2(C)[C@@H]([C@H](C)CCCC(C)(C)O)CC[C@@H]12 | -21% | 2%
CCOC(=O)C1=C(C)NC(C)=C(C(=O)OC)C1c1cccc(Cl)c1Cl (centres undefined) | 56µM*! | ?
Cc1ccc(S(=O)(=O)NC(=O)N[C@@H](C)Cc2ccccc2)cc1 | -4% | -4%
COc1ccc(C(C)=O)cc1 | 14% | -29%
CCNc1ncc2nc(-c3cccs3)c(=O)n(C[C@H]3CCCO3)c2n1 | -11% | 3%
O=C(CO)[C@@H](O)[C@H](O)[C@H](O)CO | -71% | 9%
O=C1OC2(c3ccccc31)c1cc(I)c(O)c(I)c1Oc1c2cc(I)c(O)c1I | 32µM* | i
CO[C@H]1C[C@H](O[C@H]2[C@H](C)[C@@H](O[C@@H]3O[C@H](C)C[C@H](N(C)C)[C@H]3OC(C)=O)[C@@H](C)C[C@]3(CO3)C(=O)[C@H](C)[C@@H](OC(C)=O)[C@@H](C)[C@@H](C)OC(=O)[C@@H]2C)O[C@@H](C)[C@@H]1OC(C)=O | -16% | -24%[56.6 µM]
CC(C)(C)C(=O)OCC(=O)[C@H]1CC[C@H]2[C@@H]3CCC4=CC(=O)CC[C@]4(C)[C@H]3CC[C@]12C | -24% | -17%
COc1cccc(Nc2ncc3nc(-c4cccs4)c(=O)n(-c4ccccc4)c3n2)c1 | 112µM* | 355%
Cc1cnc(SCc2ccccn2)nc1C1CCCN(C(=O)c2scc3c2CCCC3)C1 (centres undefined) | -14% | ?
O=C(C1CC12CCN(Cc1cccc3cccnc13)CC2)N1CCN(Cc2cccs2)CC1 (centres undefined) | 6% | -22%
OCCN(CCO)c1nc(N2CCCCC2)c2nc(N(CCO)CCO)nc(N3CCCCC3)c2n1 | 35µM*! | ?
COc1ccccc1C1CN(Cc2cccc(O)c2)Cc2ccccc2O1 (centres undefined) | 1% | ?
CC(=O)O[C@@H]1CC2CCC1(C)C2(C)C (some centres undefined) | 6% | 5%
Cc1cc(N)c2cc(NC(=O)Nc3ccc4nc(C)cc(N)c4c3)ccc2n1 | 56µM* | 40µM*
COc1cc(-c2noc(C)c2-c2ccc(N(C)C)nc2)cc(OC)c1OC | -2% | ?
COCC(=O)N1CCC2(CC1)CCN(C(=O)Nc1cccc(C#N)c1)CC2 | 126µM* | -21%
SMILES | EPAC1 ag val | EPAC2 ant val
O=c1c(-c2ccccc2)nc2cnc(Nc3ccccc3)nc2n1Cc1cccs1 | 112µM* | 11%
Cc1oc(-c2cccc(NC(=O)c3ccccn3)c2)nc1CNC(=O)C#Cc1ccccc1 | 3% | -3%
CCN(CC)C(=O)c1cc(S(=O)(=O)Cc2ccccc2)c(N2CCC(c3ccccc3)CC2)cc1N(CC)CCN(C)C | -38% | -15%
CCOC(=O)C(CCc1ccccc1)NC(C)C(=O)N1C(C(=O)O)CC2CCCC21 (centres undefined) | 13% | -10%
COc1ccc(OC)c2c(/C=C/c3c[nH]c4ccccc34)ccnc12 | -27% | -9%
NC(Cc1ccccc1)C(=O)O (centres undefined) | -8% | 7%
CCCCCCCCCCCCCCCC[N+](C)(C)CC | -65% | 56µM*
Cc1c(C(=O)N2CC3CCC2C3)sc2ncnc(NCCc3c[nH]c4ccccc34)c12 (centres undefined) | 3% | -13%
